# Test results as given in PubChem BioAssay (NCATS).
# Inconclusive results are not listed. A call without a number means that no potency is given here. Calls of active or inactive are those of the source. Calls follow the shape of the dose curve; as a rule, active = well fitted cell-killing curve with a large enough effect; inconclusive = small, poorly fitted or top-dose-only effect, or effect the other way; inactive = no such curve, though single readings can be large or run the other way.
# Tests used:
# [1] = Quantitative High-Throughput drug screen in 47 multiple myeloma cell lines against the NCATS MIPE library collection: FR4_PLB cell viability assay (AID 1918924; also: nearly all actives have a fitted effect of over 35% in size)
# How it was run: (§1)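 Approved and investigational drugs from MIPE 4.0 were added by pin tool to 500 cells per well. After 48 hours at 37C, ATP-based CellTiter-Glo luminescence indicated remaining viability.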
# [2] = Quantitative High-Throughput drug screen in 47 multiple myeloma cell lines against the NCATS MIPE library collection: Delta47_JCRB cell viability assay (AID 1918925; also: nearly all actives have a fitted effect of over 45% in size)
# How it was run: as §1
# [3] = Quantitative High-Throughput drug screen in 47 multiple myeloma cell lines against the NCATS MIPE library collection: EJM_DSMZ cell viability assay (AID 1918926; also: nearly all actives have a fitted effect of over 30% in size)
# How it was run: as §1
# [4] = Quantitative High-Throughput drug screen in 47 multiple myeloma cell lines against the NCATS MIPE library collection: AMO1_DSMZ cell viability assay (AID 1918927; also: nearly all actives have a fitted effect of over 30% in size)
# How it was run: as §1
# [5] = Quantitative High-Throughput drug screen in 47 multiple myeloma cell lines against the NCATS MIPE library collection: ARD_JJKsccE7 cell viability assay (AID 1918929)
# How it was run: as §1
# [6] = Quantitative High-Throughput drug screen in 47 multiple myeloma cell lines against the NCATS MIPE library collection: Karpas620_DSMZ cell viability assay (AID 1918959); also: nearly all actives have a fitted effect of over 30% in size
# How it was run: as §1
# [7] = Quantitative High-Throughput drug screen in 47 multiple myeloma cell lines against the NCATS MIPE library collection: KMM1_JCRB cell viability assay (AID 1918960); also: nearly all actives have a fitted effect of over 30% in size
# How it was run: (§2)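 CellTiter-Glo luminescence after 48 h exposure gives viability, scaled between DMSO-only (100%) and media-only (0%) controls. Library compounds are pinned onto 500 myeloma cells per well, incubated at 37C with 5% CO2.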
# [8] = Quantitative High-Throughput drug screen in 47 multiple myeloma cell lines against the NCATS MIPE library collection: Karpas417_ECACC cell viability assay (AID 1918961); conditions: Karpas417 myeloma viability, CellTiter-Glo ATP luminescence, 48 h; viability (% of DMSO): at 45.8 µM (top of the series)
# How it was run: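 Inhibition of cell viability is measured here. Each line was plated at 500 cells per well, treated with MIPE 4.0 drugs, kept 48 hours at 37C, then assayed for ATP content by CellTiter-Glo luminescence.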
# [9] = Quantitative High-Throughput drug screen in 47 multiple myeloma cell lines against the NCATS MIPE library collection: ARP1_JJKsccF8 cell viability assay (AID 1918928; also: nearly all actives have a fitted effect of over 40% in size)
# How it was run: as §2
# Potency is read from the fitted curve at half-maximal effect.
SMILES,Potency [1],Potency [2],Potency [3],Potency [4],Potency [5],Potency [6],Potency [7],Potency [8],Potency [9],viability (% of DMSO) [8]
CN(C)c1cc(NC(=O)CNC(C)(C)C)c(O)c2c1C[C@@H]1C[C@H]3[C@H](N(C)C)C(=O)C(C(N)=O)=C(O)[C@@]3(O)C(=O)C1=C2O,inactive,inactive,inactive,inactive,inactive,inactive,inactive,inactive,–,–
CC(C)C(C)C=CC(C)C1CCC2C3=CC=C4CC(O)CCC4(C)C3CCC21C (stereo unspecified),inactive,inactive,inactive,inactive,inactive,18.7 µM (active),inactive,inactive,inactive,–
CN1[C@@H]2CCC[C@@H]1CC(NC(=O)c1nn(C)c3ccccc13)C2 (stereo partly specified),inactive,inactive,inactive,inactive,–,inactive,inactive,–,–,–
Clc1ccc(C(c2ccc(Cl)cc2)n2cc[n+](CC(OCc3ccc(Cl)cc3Cl)c3ccc(Cl)cc3Cl)c2)cc1 (stereo unspecified),20.9 µM (active),8.33 µM (active),16.6 µM (active),16.6 µM (active),11.8 µM (active),9.35 µM (active),8.33 µM (active),8.33 µM (active),–,–
CN1C[C@H]2c3ccccc3Oc3ccc(Cl)cc3[C@@H]2C1,inactive,inactive,inactive,–,–,–,–,–,inactive,–
CON=C(C(=O)N[C@@H]1C(=O)N2C(C(=O)OCOC(=O)C(C)(C)C)=C(C=Cc3scnc3C)CS[C@H]12)c1csc(N)n1,inactive,inactive,inactive,inactive,–,16.6 µM (active),–,20.9 µM (active),inactive,–
CCn1cc(C(=O)O)c(=O)c2ccc(C)nc21,inactive,inactive,inactive,–,inactive,inactive,inactive,–,–,–
Cc1ccc(C(=O)Nc2cccc(C(F)(F)F)c2)cc1Nc1nc(-c2cccnc2)nc2c1cnn2C,9.35 µM (active),5.26 µM (active),18.7 µM (active),–,inactive,inactive,inactive,–,10.5 µM (active),–
C[N+]1(C)[C@@H]2CC(OC(=O)[C@H](CO)c3ccccc3)C[C@H]1[C@H]1O[C@@H]12 (stereo partly specified),inactive,inactive,inactive,inactive,–,inactive,inactive,–,–,–
CC=CC[C@@H](C)C(=O)[C@H]1C(=O)N[C@@H](C(C)C)C(=O)N(C)CC(=O)N(C)[C@@H](CC(C)C)C(=O)N[C@@H](C(C)C)C(=O)N(C)[C@@H](CC(C)C)C(=O)N[C@@H](C)C(=O)N[C@H](C)C(=O)N(C)[C@@H](CC(C)C)C(=O)N(C)[C@@H](CC(C)C)C(=O)N(C)[C@@H](C(C)C)C(=O)N1C,23.5 µM (active),23.5 µM (active),inactive,–,–,–,–,–,18.7 µM (active),–
O=C(Nc1cc(Cl)cc2c1[nH]c1cnccc12)c1cccnc1,1.87 µM (active),4.18 µM (active),10.5 µM (active),inactive,inactive,inactive,6.62 µM (active),–,–,–
O=c1cc(-c2ccc(O)cc2)oc2cc(O)cc(O)c12,23.5 µM (active),10.5 µM (active),4.18 µM (active),–,–,–,–,–,20.9 µM (active),–
CCC(=O)O[C@]1(C(=O)CO)CC[C@H]2[C@@H]3CCC4=CC(=O)CC[C@]4(C)[C@@H]3CC[C@@]21C,inactive,inactive,inactive,inactive,–,inactive,inactive,–,–,–
O=C(CCc1ccc(O)cc1)c1c(O)cc(O)cc1O[C@@H]1O[C@H](CO)[C@H](O)[C@H](O)[C@H]1O,inactive,inactive,inactive,–,inactive,inactive,inactive,–,–,–
Oc1ccc(C2=Cc3ccc(O)cc3OC2)cc1,1.32 µM (active),0.833 µM (active),2.35 µM (active),2.64 µM (active),1.66 µM (active),–,2.64 µM (active),2.64 µM (active),4.18 µM (active),–
COc1cc(NC(=O)c2ccc(-c3ccc(Cl)cc3)o2)cc(OC)c1,inactive,2.35 µM (active),inactive,7.43 µM (active),–,20.9 µM (active),16.6 µM (active),2.96 µM (active),inactive,–
O=C(OCC#CCSc1nnc(-c2cccc3ccccc23)o1)c1cc2ccccc2s1,inactive,inactive,23.5 µM (active),–,inactive,inactive,inactive,–,–,–
C[C@]12CCC3c4ccc(O)cc4CCC3C1CCC2=O (stereo partly specified),1.87 µM (active),inactive,inactive,0.833 µM (active),inactive,inactive,inactive,–,–,–
O=C1C[C@@H](c2ccc(O)cc2)Oc2cc(O)cc(O)c21,inactive,inactive,inactive,–,–,inactive,–,–,inactive,–
COc1ccc2cccc(CCNC(C)=O)c2c1,inactive,inactive,inactive,inactive,–,inactive,inactive,–,inactive,–
CC1(C)CCC[C@@]2(C)[C@@H]1CC[C@@]1(C)OC(=O)C[C@H]21,14.8 µM (active),inactive,inactive,–,–,inactive,inactive,–,inactive,–
COc1cc2nc(-c3ccc(N4CCN(C)CC4)cc3)nc(NCCN3CCOCC3)c2cc1OC,0.0296 µM (active),0.148 µM (active),0.0264 µM (active),0.148 µM (active),0.296 µM (active),0.118 µM (active),0.0469 µM (active),0.0166 µM (active),0.059 µM (active),–
CC(C)(C(=O)NCC(F)(F)C(F)(F)F)C(=O)N[C@@H]1C(=O)Nc2ccccc2-c2ccccc21,inactive,20.9 µM (active),inactive,18.7 µM (active),–,2.35 µM (active),18.7 µM (active),–,inactive,–
NC[C@@H]1O[C@@H](O[C@H]2[C@@H](O)[C@H](O[C@@H]3[C@@H](O)[C@@H](N)C[C@H](N)[C@H]3O[C@H]3O[C@H](CN)[C@@H](O)[C@@H](O)[C@H]3N)O[C@H]2CO)[C@H](N)[C@@H](O)[C@@H]1O,inactive,inactive,inactive,inactive,inactive,inactive,inactive,–,–,–
CC(C)=CC[C@@H](O)C1=CC(=O)c2c(O)ccc(O)c2C1=O,0.662 µM (active),8.33 µM (active),0.418 µM (active),4.18 µM (active),–,9.35 µM (active),–,1.18 µM (active),1.32 µM (active),–
O=C1c2ccccc2-[n+]2ccc3c([nH]c4ccccc43)c21,1.32 µM (active),1.32 µM (active),1.48 µM (active),5.9 µM (active),7.43 µM (active),3.72 µM (active),3.72 µM (active),8.33 µM (active),2.09 µM (active),–
O=C(Nc1c(Cl)cncc1Cl)c1ccc(OC(F)F)c(OCC2CC2)c1,inactive,26.4 µM (active),inactive,inactive,inactive,inactive,inactive,–,–,–
Cc1c(O)cccc1C(=O)N[C@@H](CSc1ccccc1)[C@H](O)CN1C[C@H]2CCCC[C@@H]2C[C@@H]1C(=O)NC(C)(C)C,26.4 µM (active),20.9 µM (active),23.5 µM (active),16.6 µM (active),16.6 µM (active),14.8 µM (active),18.7 µM (active),14.8 µM (active),–,–
O=C(O)CCC1CCC(c2cc(F)ccc2F)(S(=O)(=O)c2ccc(Cl)cc2)CC1 (stereo unspecified),inactive,5.9 µM (active),inactive,5.9 µM (active),14.8 µM (active),–,16.6 µM (active),–,–,–
CCOC(=O)O[C@]1(C(=O)OCCl)CC[C@@H]2[C@H]3CCC4=CC(=O)C=C[C@]4(C)[C@@H]3[C@@H](O)C[C@@]21C,inactive,inactive,inactive,inactive,–,inactive,–,–,–,78.2% (active)
